# Shown is part of a subset that was picked to be rich in hits.
# Dicer inh – inhibitors of human Dicer processing of pre-microRNA; Q9UPY3; cat-ELCCA pre-miR-21 Dicer processing, chemiluminescence; hits give high values; z-score at 25 µM; 47,000 compounds, 6% hits; AID 1347074; in the data active = z-score above about 3, passing the limit was not always enough;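 note: plate controls were vehicle for no effect and no enzyme for full effect; higher signal means more uncleaved substrate so more Dicer inhibition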
# Active calls of the source: *.
SMILES,Dicer inh
Oc1ccccc1C=Nc1n[nH]c2ccccc12,3.5*
Cc1nn(CC(=O)N/N=C/c2c(F)cccc2Cl)c(C)c1Br,-1.9
COC(=O)c1ccc(COCOCc2ccc(C(=O)OC)o2)o1,0.87
O=C(Nc1ccc(S(=O)(=O)N2CCCC2)cc1)c1sc2ccccc2c1Cl,-2.3
O=C(c1ccncc1)N(c1ccc2oc(=O)sc2c1)S(=O)(=O)c1ccc(Cl)cc1,2.9
CNC(=S)NNc1ncccc1-n1cccc1,-3.5
O=C(O)c1ccc(N2C(=O)C3C4c5ccccc5C(c5ccccc54)C3C2=O)cc1Cl (configuration not stated),2.5
CCOc1cc(-n2cccc2)c(OCC)cc1N1CCOCC1,-0.44
COC(=O)c1cccc2c1-c1ccccc1C2=O,-0.9
O=C1CC(c2ccccc2Cl)Oc2ccccc21 (configuration not stated),0.15
O=C(COc1ccc(Cl)cc1)N(Cc1cccs1)C1CCS(=O)(=O)C1 (configuration not stated),0.47
CCCOC(=O)C1=C(C)NC2=C(C(=O)CC(C)(C)C2)C1c1cccnc1 (configuration not stated),0.87
COc1ccc(S(=O)(=O)n2cnc(C)c2)cc1OC,-0.51
O=C(c1cccc([N+](=O)[O-])c1)N1c2ccccc2Sc2ccccc21,-0.55
CN(C)c1ccc(C2Nc3ccccc3NC3=C2C(=O)CC(c2cccs2)C3)cc1 (configuration not stated),-3.1
Cc1nc2n(CC(=O)c3ccccc3)c3ccccc3n2n1,-1
COc1ccc(OC)c(C(C)=O)c1OCc1ccccc1,-0.15
COc1ccc(Nc2cc(C)nc3ccc(OC)cc23)cc1,2.8
CN(C)S(=O)(=O)n1cc(/C=C/c2noc(-c3ccccc3O)n2)c2ccccc21,-0.79
C/C(=N\Nc1ncc(C(F)(F)F)cc1Cl)c1ccc(Oc2c(Cl)cncc2Cl)cc1,0.07
COc1ccccc1C(=O)CC1(O)C(=O)N(Cc2ccccc2)c2ccc(Br)cc21 (configuration not stated),0.89
Cc1cc(O)cc(C)c1NS(=O)(=O)c1ccccc1,3.5*
COc1ccc(Br)c(C(=O)NN)c1,0
Nc1cc(N)nc(SCCC(=O)O)n1,3.3*
CCOC(=O)Cc1csc(NS(=O)(=O)c2cn(C)cn2)n1,-0.98
SMILES,Dicer inh
Cc1ccc(S(=O)(=O)NCc2cccnc2)c(C)c1,1.2
C=CCn1c(=O)c(C(=O)Nc2cccc(O)c2)c(O)c2ccccc21,11*
O=C(c1nn2c(c1Cl)NC(c1ccco1)CC2C(F)(F)F)N1CCCC1 (configuration not stated),2.4
CC1CCCCN1S(=O)(=O)c1cc(Cl)ccc1Cl (configuration not stated),-1.1
Cc1ccsc1/C=C/NC(=O)Nc1ccc(F)cc1F,-0.14
CCOC(=O)COc1ccc2c(=O)c(Oc3ccc(OC)cc3)coc2c1,0.03
COc1ccc(/C=C2\N=C(c3ccccc3)OC2=O)c(OC)c1,-1.5
CC(=O)n1c2c(c3ccccc31)OC(N)=C(C#N)C2c1ccc(Cl)cc1 (configuration not stated),-0.43
CCOc1cccc(C(Nc2ccccn2)c2ccc3ccc(C)nc3c2O)c1O (configuration not stated),0.08
CCOC(=O)C1=C(C)NC2=C(C(=O)CC(c3ccccc3)C2)C1c1cc(C)sc1SC (configuration not stated),0.21
O=C1C2ON(c3ccccc3)C(c3ccco3)C2C(=O)N1c1ccccc1 (configuration not stated),3.5*
CCOC(=O)c1sc(N2C(=O)c3oc4ccccc4c(=O)c3C2c2ccccc2F)nc1C (configuration not stated),0
S=C(Nc1ccccc1)N1c2ccccc2Sc2ccccc21,0.44
C=CC[n+]1ccc(/C=C2\Sc3ccccc3N2CC)cc1,-0.35
CN1c2ccccc2C(=O)/C(=N\Nc2cc(C(F)(F)F)cc(C(F)(F)F)c2)S1(=O)=O,-0.2
Cc1cc(C)nc(-n2[nH]c3nccc(-c4ccc5c(c4)OCO5)c3c2=O)n1,-1
O=c1[nH]c2ccc(NCc3ccc4c(c3)OCO4)cc2[nH]1,-0.48
c1ccc(-c2noc(-c3cccc4ccccc34)n2)nc1,1.3
O=S(=O)(c1ccccc1)n1nc(-c2ccccc2)nc1NCc1ccccc1,1.5
C=CCN1C(=O)C2(/C(=C(/O)c3ccc(C)c(F)c3)C(=O)C(=O)N2CCCOC)c2ccccc21 (configuration not stated),1.6
CC(=O)c1ccc(NC(=O)CN2CCN(CC(=O)Nc3ccc(C(C)=O)cc3)CC2)cc1,1.6
O=C(NCc1cccnc1)c1nn2c(C(F)(F)F)cc(-c3ccc(F)cc3)nc2c1Cl,3.1*
Clc1ccc2c(c1)N=C(N1CCNCC1)c1ccccc1N2,4*
CCCCNC(=O)C(=O)NCC1CCCO1 (configuration not stated),0.04
Cn1c(SCC(=O)c2ccc(Br)cc2)nnc1-c1ccccc1,0.33
SMILES,Dicer inh
COC(=O)C(CC(C)C)NC(=O)N1CCOCC1 (configuration not stated),-0.39
Cc1onc(-c2c(Cl)cccc2Cl)c1NC(=O)Nc1ccc(N(C)C)c(Cl)c1C#N,0.25
NCC(=O)NC(Cc1ccccc1)C(=O)O (configuration not stated),1.4
CC(C)(C)NC(=O)c1cc2ccccc2o1,4.2*
CC(C1CC1)N(C(=O)c1ccccc1Cl)c1ccccc1 (configuration not stated),-2.2
Cc1ccc(C2C3=C(CC(c4ccc(Cl)cc4)CC3=O)Nc3ncnn32)cc1 (configuration not stated),0.34
O=c1sc2ccccc2c(N2CCN(c3ccccc3)CC2)c1[N+](=O)[O-],0.84
COc1ccc(C2c3c(oc4ccccc4c3=O)C(=O)N2c2ccccn2)cc1OC (configuration not stated),1.8
CCOC(=O)C1=NN(c2ccc(C)cc2)/C(=C/C2=NCCc3cc(OC)c(OC)cc32)S1,4.4*
CCc1cccc(CC)c1N(C)C(=O)c1cnccc1C(F)(F)F,-0.84
CS(=O)(=N/C=C(\C#N)C(=O)c1ccc(Cl)cc1)c1ccc(Cl)cc1 (configuration not stated),-0.68
Cn1c(=O)c2c(nc(Sc3ccc(Cl)cc3)n2C)n(C)c1=O,3.1*
Cc1c2c(=O)n(-c3nc4ccccc4s3)n(Cc3ccccc3)c2cc(=O)n1Cc1ccco1,-1.4
COC(=O)c1noc(C)c1-c1ccnn1S(=O)(=O)c1cccc(C(F)(F)F)c1,-0.95
CC(=O)c1cc([N+](=O)[O-])c(Nc2ccc(Cl)cc2)s1,4.8*
CC(C)(C)SCCNc1nc(NCCSC(C)(C)C)nc(Sc2ccc(Cl)cc2)n1,0.71
CC1=C(C(=O)OCCOc2ccccc2)C(c2ccc(C)o2)C2=C(CC(c3cccs3)CC2=O)N1 (configuration not stated),2.5
COc1ccc(OC)c(Sc2ccc(C(F)(F)F)cc2[N+](=O)[O-])c1,7.8*
CN=C(Nc1ccccc1OC)SC,0.67
CC1=NN(c2ccc(Cl)cc2)C(=O)C1CCOC(=O)c1nn(-c2ccccc2)nc1C (configuration not stated),-1.6
N#Cc1c(NC(=O)CSc2ccc(Cl)cc2)sc2c1CCC2,0.24
CC(=O)Oc1cc2sc(=O)oc2c2ccccc12,-4.4
